Measured values taken from PubChem BioAssay.
Calls of active or inactive are those of the source. Unless noted, how the calls were made is not given here.

Key:
[1] = system: Wnt5a (protein binding on small-molecule microarray); experiment: Wnt5a binders on small-molecule microarray, primary screen, biophysical, 635/667 nm fluorescence (AID 1142); conditions: 635 nm fluorescence, higher = more signal;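 further: fluorescence read at 667 nm with signal to noise per printed feature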
[2] = cell viability in Huh7 cells, primary screen, cytotoxicity control for HCV replication inhibitor project, CellTiter-Glo luminescence, basal, 48 h (AID 1143); conditions: Huh7 HCV replicon, higher = more signal, called active from +8 up or from −8 down;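 further: Huh7 hepatoma cells carrying a hepatitis C replication reporter with no stimulus; test concentration not given here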
[3] = P. aeruginosa biofilm formation inhibitors, primary screen, PAO1 strain, BacTiter-Glo luminescence, LB-PBS (AID 1144); conditions: 12 h, higher = more signal
[4] = CREB reporter modulators without forskolin, primary screen, cell-based, PC12, CRE-LacZ reporter, unstimulated (AID 1145); conditions: no forskolin, luminescence, 4.5 h, higher = more signal, called active from +8 up or from −8 down
[5] = CREB reporter modulators under forskolin, primary screen, cell-based, PC12, CRE-LacZ reporter, forskolin-stimulated (AID 1146); conditions: luminescence, 4.5 h, higher = more signal, called active from +8 up or from −8 down;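 further: PC12 cells with 6xCRE LacZ reporter stimulated by forskolin 10 µM; beta-galactosidase reporter signal reflecting CREB driven transcription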
[6] = target: Streptavidin (Streptomyces avidinii) (UniProt P22629); experiment: streptavidin binders on small-molecule microarray, primary screen, artefact control for SMM compound annotation, biophysical, 635/667 nm fluorescence (AID 1147); conditions: streptavidin binding, higher = more signal;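 further: signal reflects streptavidin binding to arrayed compounds as a control protein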
[7] = small-molecule binders of probe aInhba, primary screen, biochemical, small-molecule microarray, 635/667 nm fluorescence (AID 1148); conditions: higher = more signal;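 further: score merges 667nm spot fluorescence with signal-to-noise for antibody binding to printed compounds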
Torsin-1A (Homo sapiens) [8] = target: Torsin-1A (Homo sapiens) (UniProt O14656); experiment: torsin A binders from cell lysate, primary screen, small-molecule microarray, wild-type, 635/667 nm (AID 1149); conditions: COS7 hTOR1A-WT lysate, 635 nm fluorescence, higher = more signal
Torsin-1A (Homo sapiens) [9] = target: Torsin-1A (Homo sapiens) (UniProt O14656); experiment: small-molecule binders of mutant TOR1A in lysate, primary screen, cell lysate, small-molecule microarray, COS7 lysate, 635/667 nm fluorescence (AID 1150); conditions: COS7 hTOR1A mutant lysate, 635 nm fluorescence, higher = more signal;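 further: score pools 667 nm emission and signal to noise measuring lysate protein binding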
[10] = system: Sonic hedgehog protein (Shh); experiment: small-molecule binders of Shh protein, primary screen, biochemical, small-molecule microarray, 635/667 nm fluorescence (AID 1151); conditions: small-molecule microarray binding, 635 nm fluorescence; higher = more signal;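 further: Shh protein binding to compounds spotted on small-molecule microarray slides; score combines spot fluorescence intensity with signal-to-noise across triplicate slides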

Torsin-1A (Homo sapiens), sequence (O14656 whole entry, looked up): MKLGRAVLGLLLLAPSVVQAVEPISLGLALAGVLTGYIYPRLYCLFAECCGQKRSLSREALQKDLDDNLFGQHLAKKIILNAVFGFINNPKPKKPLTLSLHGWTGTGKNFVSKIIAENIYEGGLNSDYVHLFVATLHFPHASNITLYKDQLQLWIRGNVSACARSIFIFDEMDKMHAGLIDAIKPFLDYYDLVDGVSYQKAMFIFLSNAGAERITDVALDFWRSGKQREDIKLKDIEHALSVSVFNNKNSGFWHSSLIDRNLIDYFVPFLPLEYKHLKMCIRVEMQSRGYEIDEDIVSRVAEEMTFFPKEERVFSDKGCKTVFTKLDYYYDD
Streptavidin (Streptomyces avidinii), sequence (P22629 whole entry, looked up): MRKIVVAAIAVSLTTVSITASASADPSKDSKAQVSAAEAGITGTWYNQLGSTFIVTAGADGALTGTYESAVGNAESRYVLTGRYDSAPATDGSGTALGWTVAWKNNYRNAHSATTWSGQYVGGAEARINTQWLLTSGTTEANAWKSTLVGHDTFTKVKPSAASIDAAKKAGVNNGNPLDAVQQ

Compound | composite z-score [1] | z-score [2] | z-score [3] | z-score [4] | z-score [5] | composite z-score [6] | composite z-score [7] | composite z-score (Torsin-1A (Homo sapiens) [8]) | composite z-score (Torsin-1A (Homo sapiens) [9]) | composite z-score [10]
CC[C@@H](c1ccccc1)n1c(=O)n2n(c1=O)[C@H]1[C@H](O)[C@@H]3O[C@@H]3C(=NOCC(C)C)[C@H]1CC2 | -0.11 | 0.529 (inactive) | 0.51 (inactive) | 0.786 (inactive) | 0.671 (inactive) | -0.36 | -0.0405 | -0.132 | -0.115 | 0.636
O=C1O[C@@H](c2ccccc2)[C@@H](c2ccccc2)N2[C@@H](c3ccccc3OCCO)[C@]3(C(=O)Nc4ccc(C#CCCO)cc43)[C@@H](C(=O)O)[C@H]12 | 0.44 | -5.04 (inactive) | -0.923 (inactive) | -0.465 (inactive) | 1.6 (inactive) | 0.618 | 1.43 | 0.536 | 0.925 | 0.517
CCOC(=O)[C@H](Cc1ccccc1)NC(=O)CCC1CC(OC(=O)NCc2ccc3c(c2)OCO3)CC2(CCCC(COC(=O)NCc3ccccc3)O2)O1 (stereo not given in full) | 0.0594 | -0.256 (inactive) | -0.971 (inactive) | -0.155 (inactive) | 0.807 (inactive) | 1.13 | -0.168 | 0.0156 | 0.28 | 0.944
CCOC(=O)[C@H](Cc1ccccc1)NC(=O)CCC1CC(OC(=O)NCc2ccc3c(c2)OCO3)CC2(CCCC(COC(=O)NCC(c3ccccc3)c3ccccc3)O2)O1 (stereo not given in full) | -0.169 | -0.9 (inactive) | -1.34 (inactive) | -0.255 (inactive) | 0.0668 (inactive) | 0.0072 | 0.0155 | 0.545 | 0.401 | 1.48
COC(=O)[C@H](C)NC(=O)CCC1CC(OC(=O)NCCc2ccc(F)cc2)CC2(CCCC(COC(=O)NCCc3ccc(Cl)cc3)O2)O1 (stereo not given in full) | 0.606 | -0.195 (inactive) | -0.739 (inactive) | -0.0732 (inactive) | -0.195 (inactive) | 1.07 | -0.0937 | 2.31 | -0.177 | 1.31
COc1ccc(CCNC(=O)[C@@H]2c3ccccc3C(=O)N(c3ccc(C)cn3)[C@H]2c2ccc(CO)cc2)cc1 | -0.657 | 0.569 (inactive) | -0.456 (inactive) | 0.648 (inactive) | 0.459 (inactive) | -0.776 | -0.253 | -2.23 | -1.76 | -0.497
CC(CCC(=O)OC[C@H]1O[C@H](C#Cc2ccccc2)C=C[C@@H]1Oc1ccc(C)cc1)=NOC[C@@H](O)[C@H]1O[C@@H]2OC(C)(C)O[C@@H]2[C@H]1O | -0.598 | -0.416 (inactive) | -0.025 (inactive) | 0.099 (inactive) | 0.0046 (inactive) | -0.564 | -0.178 | -0.526 | -0.617 | -0.108
